Records with an inconclusive call do not appear. Where a call stands in place of a potency, no number is given. A number with no mark means an inactive call. The source made the active and inactive calls. The call rests on the fitted dose curve; in most records, active means well fitted curve in the direction sought with a large enough effect; inconclusive means small, poorly fitted or top-dose-only effect, or another doubt; inactive means no such curve, though single readings can be large; an effect the other way counts as inactive or inconclusive.
Key:
[1] = target: Rap guanine nucleotide exchange factor 3 (Homo sapiens) (UniProt O95398); test: Confirmatory qHTS for antagonist of cAMP-regulated guanine nucleotide exchange factor 3 (EPAC1) (AID 1645880); further: nearly all actives have a fitted effect of over 55% in size; further: potency means the concentration at half of the fitted maximal effect
Chain of Rap guanine nucleotide exchange factor 3 (Homo sapiens) (O95398 whole entry, looked up): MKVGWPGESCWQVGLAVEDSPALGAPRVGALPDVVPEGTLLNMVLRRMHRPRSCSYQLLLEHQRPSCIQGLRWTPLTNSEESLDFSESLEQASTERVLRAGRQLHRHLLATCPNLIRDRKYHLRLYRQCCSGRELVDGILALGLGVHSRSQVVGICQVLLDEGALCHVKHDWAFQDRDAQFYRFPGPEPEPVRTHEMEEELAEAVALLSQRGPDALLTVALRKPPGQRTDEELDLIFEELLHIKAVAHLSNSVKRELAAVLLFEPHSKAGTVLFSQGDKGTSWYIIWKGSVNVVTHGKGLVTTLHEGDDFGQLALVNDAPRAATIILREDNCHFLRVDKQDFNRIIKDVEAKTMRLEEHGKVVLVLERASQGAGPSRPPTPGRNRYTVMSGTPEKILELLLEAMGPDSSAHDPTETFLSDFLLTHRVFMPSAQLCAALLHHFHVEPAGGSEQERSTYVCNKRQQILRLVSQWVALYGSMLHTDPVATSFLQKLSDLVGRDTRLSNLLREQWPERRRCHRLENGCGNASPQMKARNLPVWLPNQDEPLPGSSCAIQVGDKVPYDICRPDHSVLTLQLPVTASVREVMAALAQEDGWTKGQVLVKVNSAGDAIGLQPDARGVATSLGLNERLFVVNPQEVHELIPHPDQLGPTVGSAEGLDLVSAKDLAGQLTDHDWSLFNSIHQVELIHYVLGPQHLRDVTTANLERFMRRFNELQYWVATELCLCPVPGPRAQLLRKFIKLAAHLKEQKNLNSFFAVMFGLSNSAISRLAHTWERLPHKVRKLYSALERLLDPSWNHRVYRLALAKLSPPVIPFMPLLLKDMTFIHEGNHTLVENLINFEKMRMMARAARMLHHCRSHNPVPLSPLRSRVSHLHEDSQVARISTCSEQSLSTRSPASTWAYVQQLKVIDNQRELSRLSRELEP
In short: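 Released BODIPY-GDP fluoresces less than Rap1-bound BODIPY-GDP; the signal is followed at 480/540 nm at 5-min intervals over 30 min, after 5 min at room temperature. Reactions contain 100 nM EPAC1, 250 nM RAP1B-BODIPY-GDP and 50 uM GDP; results are normalized to ATA and DMSO.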

[2] = target: Rap guanine nucleotide exchange factor 3 (Homo sapiens) (UniProt O95398); test: Confirmatory qHTS for agonist of cAMP-regulated guanine nucleotide exchange factor 3 (EPAC1) (AID 1645881); further: nearly all actives have a fitted effect of over 75% in size; further: potency means the concentration at half of the fitted maximal effect;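 on activation: EPAC1 catalysed release of BODIPY-GDP from Rap1B seen as fluorescence loss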
[3] = target: Rap guanine nucleotide exchange factor 4 (Homo sapiens) (UniProt Q8WZA2); test: Confirmatory qHTS for agonist of cAMP-regulated guanine nucleotide exchange factor 4 (EPAC2) (AID 1645884);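 further: nucleotide exchange releases bodipy-GDP from Rap1 and this lowers its fluorescence; nearly all actives have a fitted effect of over 65% in size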; further: potency means the concentration at half of the fitted maximal effect
Chain of Rap guanine nucleotide exchange factor 4 (Homo sapiens) (Q8WZA2 whole entry, looked up): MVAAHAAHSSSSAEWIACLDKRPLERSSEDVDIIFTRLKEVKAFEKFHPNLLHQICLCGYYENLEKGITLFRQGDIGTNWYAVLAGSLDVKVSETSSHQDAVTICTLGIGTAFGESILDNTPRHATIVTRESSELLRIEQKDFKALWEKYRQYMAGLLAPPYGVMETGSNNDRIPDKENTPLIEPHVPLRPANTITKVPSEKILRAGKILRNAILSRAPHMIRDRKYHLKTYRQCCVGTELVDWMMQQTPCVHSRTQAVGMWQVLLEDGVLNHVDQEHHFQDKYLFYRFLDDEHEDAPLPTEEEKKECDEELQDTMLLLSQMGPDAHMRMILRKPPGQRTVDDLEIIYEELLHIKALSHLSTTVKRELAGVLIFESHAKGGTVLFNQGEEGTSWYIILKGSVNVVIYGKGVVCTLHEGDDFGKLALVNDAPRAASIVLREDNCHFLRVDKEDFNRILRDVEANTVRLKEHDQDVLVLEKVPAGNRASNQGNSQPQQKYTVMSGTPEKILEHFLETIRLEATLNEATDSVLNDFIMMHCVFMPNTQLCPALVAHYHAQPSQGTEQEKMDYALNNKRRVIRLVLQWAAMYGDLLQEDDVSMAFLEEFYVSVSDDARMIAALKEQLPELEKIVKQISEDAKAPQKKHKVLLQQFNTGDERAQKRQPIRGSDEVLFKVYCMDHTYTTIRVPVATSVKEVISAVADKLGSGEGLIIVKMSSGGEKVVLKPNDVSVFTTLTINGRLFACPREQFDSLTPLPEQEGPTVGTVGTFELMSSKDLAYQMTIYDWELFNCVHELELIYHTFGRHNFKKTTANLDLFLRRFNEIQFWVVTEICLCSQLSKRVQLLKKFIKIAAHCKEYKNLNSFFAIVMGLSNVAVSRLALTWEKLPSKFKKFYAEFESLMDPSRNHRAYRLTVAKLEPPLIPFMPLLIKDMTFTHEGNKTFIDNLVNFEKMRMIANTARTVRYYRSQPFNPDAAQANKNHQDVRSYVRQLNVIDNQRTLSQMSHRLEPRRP

[4] = target: Rap guanine nucleotide exchange factor 4 (Homo sapiens) (UniProt Q8WZA2); test: Confirmatory qHTS for antagonist of cAMP-regulated guanine nucleotide exchange factor 4 (EPAC2) (AID 1645885); further: nearly all actives have a fitted effect of over 25% in size; further: potency means the concentration at half of the fitted maximal effect
[5] = target: Rap guanine nucleotide exchange factor 3 (Homo sapiens) (UniProt O95398); test: Counterscreen qHTS for antagonist of cAMP-regulated guanine nucleotide exchange factor 3 (EPAC1) (AID 1645888)
In short: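 Rap1B–BODIPY-GDP (250 nM) with 50 uM GDP; compounds pin-transferred to 9.74 nM–152 uM final (activator) or from 7.32 nM upwards (inhibitor). Fluorescence Ex/Em 480/540 nm read at 5 and 30 min, then after adding cAMP or buffer, at room temperature.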

Row | SMILES | Potency [1] | Potency [2] | Potency [3] | Potency [4] | Potency [5] | activation [3] | activity change, negative = inhibition [5] | outcome [4]
1 | O=C(N/N=C/c1ccc(F)cc1)c1cc(-c2ccco2)nc2ccccc12 | 16.9 µM (active) | inactive | inactive | inactive | inactive | – | – | –
2 | NS(=O)(=O)c1ccc(NC2=CC(=O)C(=O)c3ccccc32)cc1 | 26.9 µM (active) | inactive | inactive | 84.9 µM (active) | inactive | – | – | –
3 | CNC[C@H]1Oc2ccc(NC(=O)Nc3ccccc3)cc2CC(=O)N([C@H](C)CO)C[C@H]1C | inactive | inactive | inactive | inactive | inactive | – | – | –
4 | Cc1ccc(-c2cc(C(=O)Nc3ccc4c(c3)OCCO4)c3ccccc3n2)cc1 | inactive | inactive | – | inactive | – | 9.86% [at 17.1 µM, percent relative to cAMP agonist control] | 3.98% [at 30.8 µM] | –
5 | COc1ccccc1Sc1nc(-c2ccccc2)ncc1OC | inactive | inactive | – | inactive | – | 11.6% [at 17.1 µM, percent relative to cAMP agonist control] | 8.06% [at 30.8 µM] | –
6 | O=C(c1ccccc1)c1ccc2nc(-c3ccco3)c(-c3ccco3)nc2c1 | 4.78 µM (active) | inactive | inactive | inactive | inactive | – | – | –
7 | O=c1c(Cl)c(Cl)cnn1Cc1nnc(-c2ccccc2Br)o1 | 42.6 µM (active) | inactive | inactive | inactive | inactive | – | – | –
8 | COc1ccccc1Nc1nc(N)nc(CN2CCC(C)CC2)n1 | inactive | inactive | inactive | inactive | inactive | – | – | –
9 | COC(=O)CNc1cc(S(=O)(=O)N2CCCCC2)ccc1Oc1cccc(C)c1 | inactive | inactive | inactive | inactive | inactive | – | – | –
10 | CC(C)OC(=O)/C(=C/c1ccc2c(c1)c1ccccc1n2C)NC(=O)c1ccccc1 | inactive | inactive | inactive | inactive | inactive | – | – | –
11 | CCN1/C(=C/c2ccc3cc(C)ccc3[n+]2CC)Sc2ccccc21 | 75.7 µM (active) | inactive | inactive | inactive | inactive | – | – | –
12 | O=C1Nc2ccccc2SC1c1ccccc1 (stereo not given) | inactive | inactive | – | inactive | – | 3.23% [at 17.1 µM, percent relative to cAMP agonist control] | -15.7% [at 30.8 µM] | –
13 | CC1=C(C(=O)OC2CCCC2)C(c2c(Cl)cccc2Cl)CC(=O)N1 (stereo not given) | inactive | inactive | inactive | inactive | inactive | – | – | –
14 | COc1ccc2cc3[n+](cc2c1O)CCc1cc2c(cc1-3)OCO2 | 19 µM (active) | inactive | inactive | inactive | inactive | – | – | –
15 | N#CCC(=O)Nc1sc2c(c1C(N)=O)CCCC2 | inactive | inactive | – | inactive | – | 10.1% [at 17.1 µM, percent relative to cAMP agonist control] | -6.4% [at 30.8 µM] | –
16 | COc1ccc(NC(=O)COc2ccccc2C#N)c(S(=O)(=O)N2CCCCC2)c1 | inactive | inactive | inactive | inactive | inactive | – | – | –
17 | CCCN1C(=O)c2ccccc2NC1c1ccc(OC)cc1OC (stereo not given) | inactive | inactive | inactive | inactive | inactive | – | – | –
18 | Cc1ccc(NC(=O)c2ccc(Cl)cc2Cl)c(C(=O)c2ccccc2)c1 | inactive | inactive | inactive | – | inactive | – | – | inactive [at 12.7 µM]
19 | CCc1ccccc1NC(=O)c1cc2sc(Cl)cc2n1CC | inactive | inactive | inactive | inactive | inactive | – | – | –
20 | Cc1ccc(-c2cc3ccccc3nc2N2CCOCC2)cc1 | inactive | inactive | inactive | inactive | inactive | – | – | –

Row | SMILES | Potency [1] | Potency [2] | Potency [3] | Potency [4] | Potency [5] | activation [3] | activity change, negative = inhibition [5] | outcome [4]
21 | CN(C)C(=O)CCc1ccc2c3c([nH]c2c1)[C@]1(C)[C@@H](C(=O)N2CCCCC2)C[C@H](CC(=O)NCCc2ccccn2)C(=O)N1CC3 | inactive | inactive | – | inactive | – | -3.15% [at 17.1 µM, percent relative to cAMP agonist control] | -16% [at 30.8 µM] | –
22 | Cc1cc(NS(=O)(=O)c2ccc(NC(=O)Cc3ccc(Cl)c(Cl)c3)cc2)no1 | inactive | inactive | inactive | inactive | inactive | – | – | –
23 | CCCc1nn2c(=O)cc(COC(=O)c3cccc(NC(=O)CCc4ccccc4)c3)nc2s1 | inactive | inactive | inactive | inactive | inactive | – | – | –
24 | COC(CNC(=O)c1ccc2c3c(onc13)-c1ccccc1C2=O)OC | inactive | 50.1 µM (active) | 100 µM (active) | inactive | inactive | – | – | –
25 | O=c1cc(O)c2sc3nc(-c4cccnc4)cc(C(F)(F)F)c3c2[nH]1 | inactive | inactive | inactive | inactive | inactive | – | – | –
26 | Oc1ccc(NCc2ccccc2OCc2ccccc2)cc1 | inactive | inactive | inactive | inactive | inactive | – | – | –
27 | CCOc1ccc(S(=O)(=O)n2ccc(C)n2)c2ccccc12 | inactive | inactive | inactive | inactive | inactive | – | – | –
28 | CCOc1ccc(S(=O)(=O)N2CCCCC2)c2ccccc12 | inactive | inactive | inactive | inactive | inactive | – | – | –
29 | CCOC(=O)Cc1nnc(NC(=O)CSc2nnc3c(n2)[nH]c2ccccc23)s1 | 44.7 µM (active) | inactive | – | inactive | – | 6.98% [at 17.1 µM, percent relative to cAMP agonist control] | -37.4% [at 30.8 µM] | –
30 | CCc1ccc(Nc2n[n+](-c3ccccc3)c(-c3cc(OC)c(OC)cc3Br)s2)cc1 | inactive | inactive | inactive | inactive | inactive | – | – | –
31 | CC(=C\c1ccccc1)/C=C1/SC(=S)N(CCCC(=O)O)C1=O | 84.9 µM (active) | inactive | inactive | inactive | inactive | – | – | –
32 | CC(C)(C)c1ccc(OCCC(=O)OCC(=O)Nc2ccc(N3CCOCC3)cc2)cc1 | inactive | inactive | inactive | inactive | inactive | – | – | –
33 | COc1cnc(-c2ccccn2)nc1Oc1cccc(Cl)c1 | inactive | inactive | inactive | 10.7 µM (active) | inactive | – | – | –
34 | C=CCn1c(-c2ccc(S(=O)(=O)N3CCOCC3)cc2)csc1=Nc1ccccc1 | inactive | inactive | inactive | inactive | inactive | – | – | –
35 | COCCn1cnnc1SCC(=O)Nc1sc2c(c1C#N)CCC2 | inactive | inactive | – | inactive | – | 9.93% [at 17.1 µM, percent relative to cAMP agonist control] | 9.73% [at 30.8 µM] | –
36 | O=C(CCNC(=O)c1ccccc1Cl)NCC(c1ccc(F)cc1)N1CCOCC1 (stereo not given) | inactive | inactive | inactive | inactive | inactive | – | – | –
37 | Cc1nn(CSc2c(F)c(F)c(F)c(F)c2F)c(C)c1[N+](=O)[O-] | inactive | inactive | – | inactive | – | 0.798% [at 17.1 µM, percent relative to cAMP agonist control] | -18.4% [at 30.8 µM] | –
38 | O=C(Nc1nc(-c2ccccc2)cs1)c1ccccc1NS(=O)(=O)c1ccc(F)cc1 | 19 µM (active) | inactive | inactive | 19 µM (active) | inactive | – | – | –
39 | C=CCn1c(NC(=O)c2ccccc2Cl)c(C#N)c2nc3ccccc3nc21 | 35.5 µM (active) | inactive | – | 3.01 µM (active) | – | -3.42% [at 17.1 µM, percent relative to cAMP agonist control] | -7.8% [at 30.8 µM] | –
